# Experimental data published in the antibiotic and cytotoxicity screens of Wong et al. (2023).
# The campaign covered roughly 39,000 compounds. About 3,300 (8.5%) were called active. This is one part of a sample in which actives are shown more often than they occur.
# System: HepG2
# Assay: cytotoxicity call (relative viability < 0.9)
# Conditions: 10 µM
row,SMILES,cytotoxicity call
1,C[C@H](CO)N1C[C@H](C)[C@H](CN(C)Cc2ccc(C(F)(F)F)cc2)Oc2c(NC(=O)Nc3ccc(F)cc3)cccc2C1=O,inactive
2,CC(C)CC#Cc1ccc2c(c1)O[C@H](CN(C)Cc1cncnc1)[C@@H](C)CN([C@@H](C)CO)S2(=O)=O,inactive
3,C[C@@H]1CN([C@@H](C)CO)C(=O)Cc2cc(NC(=O)Nc3ccccc3)ccc2O[C@H]1CN(C)Cc1ccc(Oc2ccccc2)cc1,inactive
4,C[C@H](CO)N1C[C@H](C)[C@H](CN(C)Cc2ccncc2)OCCCC[C@H](C)Oc2ccc(NC(=O)Nc3ccc(C(F)(F)F)cc3)cc2C1=O,active
5,C[C@@H]1CN([C@H](C)CO)C(=O)c2cc(NC(=O)Cc3ccccc3)ccc2O[C@@H](C)CCCCO[C@H]1CN(C)Cc1ccccc1,inactive
6,C[C@@H]1CCCCO[C@@H](CN(C)Cc2ccc(C(=O)Nc3ccccc3N)cc2)[C@@H](C)CN([C@H](C)CO)C(=O)c2cc(NC(=O)NC3CCCCC3)ccc2O1,inactive
7,C[C@@H]1CN([C@@H](C)CO)C(=O)c2cc(NC(=O)NC3CCCCC3)ccc2O[C@@H](C)CCCCO[C@H]1CN(C)Cc1ccc(C(F)(F)F)cc1,active
8,CC=Cc1ccc2n(c1=O)C[C@@H]1[C@@H](CO)[C@H](C(=O)NCCc3cn(C)cn3)[C@H]2N1C(=O)C1CC1,inactive
9,CC(C)NC(=O)N(C)C[C@@H]1Oc2cc(C#Cc3cccc(F)c3)ccc2S(=O)(=O)N([C@H](C)CO)C[C@H]1C,inactive
10,C[C@H](CO)N1C[C@H](C)[C@@H](CN(C)C(=O)Nc2ccccc2C(F)(F)F)OCc2ccccc2-c2c(n(C)c3ccccc23)C1=O,active
11,Nc1ccccc1S(N)(=O)=O,inactive
12,C[C@@H]1CN([C@@H](C)CO)C(=O)c2cc(NC(=O)Cc3ccccc3)ccc2O[C@@H](C)CCCCO[C@@H]1CN(C)S(=O)(=O)c1cccs1,inactive
13,CCC=CCC1=C(C)CCC1=O,inactive
14,C[C@H](CO)N1C[C@H](C)[C@H](CN(C)Cc2ccccc2F)Oc2cc(C#CC3CC3)ccc2S1(=O)=O,inactive
15,O=C(C[C@H]1C[C@H]2c3cc(NC(=O)c4ccc5c(c4)OCO5)ccc3O[C@H]2[C@@H](CO)O1)NCc1ccc(Oc2ccccc2)cc1,active
16,COc1ccc(NC(=O)Nc2ccc3c(c2)C(=O)N([C@H](C)CO)C[C@H](C)[C@@H](CN(C)Cc2ccc(-c4ccccc4)cc2)O3)cc1,inactive
17,COc1ccc2c3c([nH]c2c1)[C@@H](CO)N(C[C@]13CN(Cc2ccccc2)C1)S(=O)(=O)c1cn(cn1)C,inactive
18,CC(C)(C)NCC(O)c1cc(O)cc(O)c1.O=S(=O)(O)O (stereo not given),inactive
19,C[C@@H]1CN([C@H](C)CO)C(=O)c2cccc(NC(=O)Nc3ccc(F)cc3)c2O[C@H]1CN(C)Cc1ccc(Cl)c(Cl)c1,inactive
20,COc1ccc(C#Cc2ccc3c(c2)O[C@@H](CN(C)C(=O)c2ccccn2)[C@@H](C)CN([C@@H](C)CO)S3(=O)=O)cc1,inactive

row,SMILES,cytotoxicity call
1,O=C(Cc1ccncc1)Nc1ccc2c(c1)[C@H]1C[C@H](CC(=O)N3CCc4ccccc4C3)O[C@H](CO)[C@H]1O2,inactive
2,C[C@@H]1CN([C@@H](C)CO)C(=O)c2cc(Br)cnc2O[C@@H]1CN(C)C(=O)CN1CCOCC1,inactive
3,Cc1noc(C)c1NC(=O)Nc1ccc2c(c1)CC(=O)N([C@@H](C)CO)C[C@H](C)[C@@H](CN(C)S(=O)(=O)c1c(C)noc1C)O2,inactive
4,C[C@@H]1CN([C@H](C)CO)S(=O)(=O)c2ccc(C#CCN(C)C)cc2O[C@H]1CN(C)C(=O)Nc1ccccc1F,inactive
5,C[C@H]1CN([C@@H](C)CO)C(=O)c2c(c3ccccc3n2C)-c2ccccc2CO[C@H]1CN(C)Cc1ccc(Oc2ccccc2)cc1,inactive
6,C[C@@H]1CN([C@H](C)CO)C(=O)c2cc(NC(=O)Nc3cccc4ccccc34)ccc2O[C@@H](C)CCCCO[C@H]1CN(C)Cc1ccc(Cl)c(Cl)c1,inactive
7,C[C@H]1CN([C@@H](C)CO)C(=O)c2c(c3ccccc3n2C)-c2ccccc2CO[C@@H]1CN(C)Cc1cccc(C(=O)O)c1,inactive
8,Cc1noc(C)c1NC(=O)Nc1ccc2c(c1)CC(=O)N([C@@H](C)CO)C[C@@H](C)[C@H](CN(C)C(=O)Nc1cccc3ccccc13)O2,active
9,Cn1cnc(S(=O)(=O)N2C[C@@H](O)COC[C@H]3O[C@H](CC(=O)NCc4ccc(F)cc4)CC[C@@H]32)c1,inactive
10,COC(=O)c1c2oc(c1C(=O)OC)C(=O)N[C@H](Cc1ccccc1)Cn1cc(nn1)CNC(=O)[C@@H](Cc1ccccc1)NC(=O)N[C@@H](COC(=O)NCCCCCC(=O)NO)CC2,inactive
11,CN[C@H]1CCS(=O)(=O)C1,inactive
12,OCCN1CCN(CCCN2c3ccccc3Sc3ccc(Cl)cc32)CC1,active
13,O=C(Nc1cccc2cccnc12)[C@@H]1[C@H](c2ccc(-c3ccccc3)cc2)CC(=O)N1C(=O)OCc1ccccc1,inactive
14,COc1cccc(OC)c1OCCNCCO,inactive
15,C=CCN1C(=O)[C@]2(O[C@H](CCO)[C@@H]([Si](C)(C)c3ccc(OC)cc3)[C@@H]2C)c2cc(N(C=O)c3ccccc3)ccc21,active
16,C[C@@H]1CCCCO[C@@H](CN(C)C(=O)Nc2ccc(F)cc2)[C@H](C)CN([C@H](C)CO)C(=O)c2cc(NC(=O)Cc3ccccc3)ccc2O1,inactive
17,C[C@H](CO)N1C[C@H](C)[C@H](CN(C)Cc2ccc(-c3ccccc3)cc2)Oc2ccc(NS(=O)(=O)c3ccc(F)cc3)cc2CC1=O,active
18,CS(=O)(=O)N1C[C@H](NC(=O)c2cnccn2)[C@H]2OCCC[C@H]21,inactive
19,C[C@H](CO)N1C[C@H](C)[C@@H](CN(C)CC2CCCCC2)OCCCC[C@H](C)Oc2ccc(NC(=O)Nc3ccccc3)cc2C1=O,inactive
20,C[C@@H]1CN([C@@H](C)CO)C(=O)c2cccc(NC(=O)Nc3ccccc3)c2O[C@@H]1CN(C)C(=O)Nc1ccc(C(F)(F)F)cc1,inactive
